Laboratory results published in PubChem BioAssay (NCI).
The panel holds about 83,000 compounds, 20% with a hit somewhere; the sample as a whole holds those more often.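 Results are percent growth after 48 hours of single-concentration exposure. 100 means growth as in untreated cells, lower positive values show inhibition; negative values down to -100 show cell death.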 Active and inactive are the calls of the source. Rule for the calls: active = growth percent below 10; inactive = the rest.

Columns and labels:
Assay in all cases: NCI-60 one-dose screen, 48 h (100 = growth as untreated, 0 = no growth, -100 = all killed)
Details in all cases: 10 µM unless noted
SR leukemia = tested on: SR leukemia
RPMI-8226 leukemia = tested on: RPMI-8226 leukemia
OVCAR-8 ovarian = tested on: OVCAR-8 ovarian
OVCAR-5 ovarian = tested on: OVCAR-5 ovarian
OVCAR-4 ovarian = tested on: OVCAR-4 ovarian
SK-OV-3 ovarian = tested on: SK-OV-3 ovarian
IGROV1 ovarian = tested on: IGROV1 ovarian
OVCAR-3 ovarian = tested on: OVCAR-3 ovarian
HS 578T breast = tested on: HS 578T breast
NCI/ADR-RES ovarian = tested on: NCI/ADR-RES ovarian
T-47D breast = tested on: T-47D breast
MDA-MB-435 melanoma = tested on: MDA-MB-435 melanoma
SW-620 colon = tested on: SW-620 colon
MCF7 breast = tested on: MCF7 breast
HCT-116 colon = tested on: HCT-116 colon
HCC-2998 colon = tested on: HCC-2998 colon
KM12 colon = tested on: KM12 colon
BT-549 breast = tested on: BT-549 breast

Measured: growth

CC(C)(C)CC1(C)NC(=O)NC1=O (stereo not given)
inactive: SR leukemia 134% | RPMI-8226 leukemia 73.3% | OVCAR-8 ovarian 109% | OVCAR-5 ovarian 89.1% | OVCAR-4 ovarian 106% | SK-OV-3 ovarian 115% | IGROV1 ovarian 125% | OVCAR-3 ovarian 120% | HS 578T breast 105% | NCI/ADR-RES ovarian 99.7% | T-47D breast 108% | MDA-MB-435 melanoma 114% | SW-620 colon 103% | MCF7 breast 100% | HCT-116 colon 101% | HCC-2998 colon 113% | KM12 colon 106%

CC(=O)c1cccc(N(C)S(=O)(=O)c2ccc(C)cc2)c1
active: MDA-MB-435 melanoma 8.55%
inactive: SR leukemia 44.7% | RPMI-8226 leukemia 102% | OVCAR-8 ovarian 101% | OVCAR-5 ovarian 90.7% | OVCAR-4 ovarian 87.7% | SK-OV-3 ovarian 109% | IGROV1 ovarian 82.5% | OVCAR-3 ovarian 105% | HS 578T breast 102% | NCI/ADR-RES ovarian 82.4% | T-47D breast 87.8% | SW-620 colon 81.7% | MCF7 breast 60.5% | HCT-116 colon 94% | HCC-2998 colon 82.6% | KM12 colon 49.8%

CCOC(=O)Nc1nccs1
inactive: SR leukemia 110% | RPMI-8226 leukemia 100% | OVCAR-8 ovarian 104% | OVCAR-5 ovarian 110% | OVCAR-4 ovarian 109% | SK-OV-3 ovarian 99.9% | IGROV1 ovarian 97.2% | OVCAR-3 ovarian 109% | HS 578T breast 98.7% | NCI/ADR-RES ovarian 112% | T-47D breast 94.8% | MDA-MB-435 melanoma 111% | SW-620 colon 110% | MCF7 breast 101% | HCT-116 colon 104% | HCC-2998 colon 118% | KM12 colon 107%

ClCC(Cl)C1CCC(Cl)C(Cl)C1 (stereo not given)
inactive: SR leukemia 99.5% | RPMI-8226 leukemia 100% | OVCAR-8 ovarian 95.6% | OVCAR-5 ovarian 105% | OVCAR-4 ovarian 104% | SK-OV-3 ovarian 100% | IGROV1 ovarian 117% | OVCAR-3 ovarian 114% | HS 578T breast 103% | NCI/ADR-RES ovarian 104% | T-47D breast 100% | SW-620 colon 105% | MCF7 breast 87.1% | HCT-116 colon 95.6% | HCC-2998 colon 101% | KM12 colon 105%

C1CCc2onc(-c3noc4c3CCCCC4)c2CC1
inactive: SR leukemia 92.4% | RPMI-8226 leukemia 111% | OVCAR-8 ovarian 109% | OVCAR-5 ovarian 103% | OVCAR-4 ovarian 109% | SK-OV-3 ovarian 106% | IGROV1 ovarian 115% | OVCAR-3 ovarian 127% | HS 578T breast 115% | NCI/ADR-RES ovarian 115% | T-47D breast 101% | MDA-MB-435 melanoma 110% | SW-620 colon 124% | MCF7 breast 95.5% | HCT-116 colon 105% | HCC-2998 colon 109% | KM12 colon 107%

C=CCc1cc(OC)c(OC)c(OC)c1
inactive: SR leukemia 107% | RPMI-8226 leukemia 110% | OVCAR-8 ovarian 102% | OVCAR-5 ovarian 99.2% | OVCAR-4 ovarian 112% | SK-OV-3 ovarian 114% | IGROV1 ovarian 110% | OVCAR-3 ovarian 93.1% | HS 578T breast 103% | NCI/ADR-RES ovarian 105% | T-47D breast 108% | MDA-MB-435 melanoma 108% | SW-620 colon 91.8% | MCF7 breast 113% | HCT-116 colon 99.1% | HCC-2998 colon 100% | KM12 colon 88.7%

O=C(NC1CCCCC1)c1ccc(Cl)cc1
inactive: SR leukemia 103% | RPMI-8226 leukemia 105% | OVCAR-8 ovarian 105% | OVCAR-5 ovarian 99.5% | OVCAR-4 ovarian 108% | SK-OV-3 ovarian 114% | IGROV1 ovarian 103% | OVCAR-3 ovarian 102% | HS 578T breast 106% | NCI/ADR-RES ovarian 101% | T-47D breast 85.1% | MDA-MB-435 melanoma 105% | SW-620 colon 103% | MCF7 breast 104% | HCT-116 colon 106% | HCC-2998 colon 106% | KM12 colon 102%

Cc1ccc(NC(=O)c2ccccc2Cl)cc1
inactive: SR leukemia 92.3% | RPMI-8226 leukemia 94.8% | OVCAR-8 ovarian 115% | OVCAR-5 ovarian 99.1% | OVCAR-4 ovarian 107% | SK-OV-3 ovarian 124% | IGROV1 ovarian 93.8% | OVCAR-3 ovarian 122% | HS 578T breast 103% | NCI/ADR-RES ovarian 111% | T-47D breast 112% | MDA-MB-435 melanoma 109% | SW-620 colon 109% | MCF7 breast 99.4% | HCT-116 colon 114% | HCC-2998 colon 124% | KM12 colon 105%

C=CC(=O)OC1CCC(C(C)(C)CC)CC1 (stereo not given)
inactive: SR leukemia 98.9% | RPMI-8226 leukemia 103% | OVCAR-8 ovarian 107% | OVCAR-5 ovarian 103% | OVCAR-4 ovarian 105% | SK-OV-3 ovarian 111% | IGROV1 ovarian 117% | OVCAR-3 ovarian 109% | HS 578T breast 101% | NCI/ADR-RES ovarian 105% | T-47D breast 112% | MDA-MB-435 melanoma 103% | SW-620 colon 107% | MCF7 breast 96% | HCT-116 colon 104% | HCC-2998 colon 110% | KM12 colon 106%

CCCCNC(=O)c1ccc(OCC)cc1
inactive: SR leukemia 104% | RPMI-8226 leukemia 99.1% | OVCAR-8 ovarian 103% | OVCAR-5 ovarian 96.1% | OVCAR-4 ovarian 101% | SK-OV-3 ovarian 98.7% | IGROV1 ovarian 108% | OVCAR-3 ovarian 105% | HS 578T breast 101% | NCI/ADR-RES ovarian 100% | T-47D breast 96.1% | MDA-MB-435 melanoma 103% | SW-620 colon 97.9% | MCF7 breast 88.6% | HCT-116 colon 90.5% | HCC-2998 colon 104% | KM12 colon 106%

CN1CCN(C(=S)S)CC1
inactive: SR leukemia 104% | RPMI-8226 leukemia 102% | OVCAR-8 ovarian 109% | OVCAR-5 ovarian 106% | OVCAR-4 ovarian 127% | SK-OV-3 ovarian 111% | IGROV1 ovarian 74.4% | OVCAR-3 ovarian 115% | NCI/ADR-RES ovarian 108% | T-47D breast 93% | BT-549 breast 108% | MDA-MB-435 melanoma 109% | SW-620 colon 114% | MCF7 breast 99.3% | HCT-116 colon 107% | HCC-2998 colon 107% | KM12 colon 107%

Oc1cccc(CNC2CCCCC2)c1
inactive: SR leukemia 102% | RPMI-8226 leukemia 104% | OVCAR-8 ovarian 110% | OVCAR-5 ovarian 108% | OVCAR-4 ovarian 126% | SK-OV-3 ovarian 109% | IGROV1 ovarian 108% | OVCAR-3 ovarian 119% | NCI/ADR-RES ovarian 110% | T-47D breast 113% | BT-549 breast 112% | MDA-MB-435 melanoma 105% | SW-620 colon 116% | MCF7 breast 91.3% | HCT-116 colon 103% | HCC-2998 colon 102% | KM12 colon 107%

NNc1ncccn1
inactive: SR leukemia 98.2% | RPMI-8226 leukemia 108% | OVCAR-8 ovarian 108% | OVCAR-5 ovarian 108% | OVCAR-4 ovarian 101% | SK-OV-3 ovarian 105% | IGROV1 ovarian 111% | OVCAR-3 ovarian 101% | HS 578T breast 91.5% | NCI/ADR-RES ovarian 104% | MDA-MB-435 melanoma 91% | SW-620 colon 94.7% | HCT-116 colon 98.1% | HCC-2998 colon 102% | KM12 colon 101%

OCCc1ccc(Cl)cc1
inactive: SR leukemia 94.6% | RPMI-8226 leukemia 101% | OVCAR-8 ovarian 98.7% | OVCAR-5 ovarian 97.8% | OVCAR-4 ovarian 103% | SK-OV-3 ovarian 100% | IGROV1 ovarian 104% | OVCAR-3 ovarian 105% | HS 578T breast 95% | NCI/ADR-RES ovarian 107% | MDA-MB-435 melanoma 92.3% | SW-620 colon 105% | MCF7 breast 93.7% | HCT-116 colon 101% | HCC-2998 colon 110% | KM12 colon 88.9%

C/C(=N\O)c1ccccn1
inactive: SR leukemia 94.5% | RPMI-8226 leukemia 102% | OVCAR-8 ovarian 97.7% | OVCAR-5 ovarian 106% | OVCAR-4 ovarian 97.3% | SK-OV-3 ovarian 109% | IGROV1 ovarian 110% | OVCAR-3 ovarian 106% | HS 578T breast 95.5% | NCI/ADR-RES ovarian 100% | MDA-MB-435 melanoma 94.3% | SW-620 colon 94% | MCF7 breast 99.9% | HCT-116 colon 111% | HCC-2998 colon 109%

Ic1cccs1
inactive: SR leukemia 97.9% | RPMI-8226 leukemia 106% | OVCAR-8 ovarian 99.2% | OVCAR-5 ovarian 107% | OVCAR-4 ovarian 102% | SK-OV-3 ovarian 115% | IGROV1 ovarian 105% | OVCAR-3 ovarian 107% | HS 578T breast 98.8% | NCI/ADR-RES ovarian 98.8% | BT-549 breast 107% | MDA-MB-435 melanoma 107% | SW-620 colon 104% | MCF7 breast 97.9% | HCT-116 colon 103% | HCC-2998 colon 108% | KM12 colon 103%

C1C[S+]2CC[S+]1CC2
inactive: SR leukemia 101% | RPMI-8226 leukemia 95.1% | OVCAR-8 ovarian 96% | OVCAR-5 ovarian 107% | OVCAR-4 ovarian 115% | SK-OV-3 ovarian 100% | IGROV1 ovarian 106% | OVCAR-3 ovarian 102% | HS 578T breast 108% | NCI/ADR-RES ovarian 99.3% | BT-549 breast 97% | MDA-MB-435 melanoma 109% | SW-620 colon 101% | MCF7 breast 103% | HCT-116 colon 104% | HCC-2998 colon 105% | KM12 colon 106%

CC(C)C1CCC(C)C(O)C1 (stereo not given)
inactive: SR leukemia 96.1% | RPMI-8226 leukemia 101% | OVCAR-8 ovarian 99.1% | OVCAR-5 ovarian 108% | OVCAR-4 ovarian 108% | SK-OV-3 ovarian 106% | IGROV1 ovarian 104% | OVCAR-3 ovarian 105% | HS 578T breast 93.5% | NCI/ADR-RES ovarian 103% | MDA-MB-435 melanoma 93.5% | SW-620 colon 98% | MCF7 breast 100% | HCT-116 colon 111% | HCC-2998 colon 109%

C=C(OC(C)=O)c1ccccc1
inactive: SR leukemia 80.7% | RPMI-8226 leukemia 70.3% | OVCAR-8 ovarian 101% | OVCAR-5 ovarian 106% | OVCAR-4 ovarian 115% | SK-OV-3 ovarian 96% | IGROV1 ovarian 113% | OVCAR-3 ovarian 112% | HS 578T breast 90.7% | NCI/ADR-RES ovarian 109% | T-47D breast 89.5% | SW-620 colon 97.4% | MCF7 breast 97.1% | HCT-116 colon 98% | HCC-2998 colon 110% | KM12 colon 102%

O=C(Nc1cccc(Cl)c1)c1ccc(Cl)cc1Cl
inactive: SR leukemia 81.4% | RPMI-8226 leukemia 84.5% | OVCAR-8 ovarian 97.4% | OVCAR-5 ovarian 95.8% | OVCAR-4 ovarian 107% | SK-OV-3 ovarian 95% | IGROV1 ovarian 107% | OVCAR-3 ovarian 98% | HS 578T breast 92.7% | NCI/ADR-RES ovarian 103% | MDA-MB-435 melanoma 89.1% | SW-620 colon 92.7% | MCF7 breast 83.3% | HCT-116 colon 89% | HCC-2998 colon 106% | KM12 colon 85.1%
